According to PubChem BioAssay (NCATS):
Results filed as inconclusive are left out. Where a call stands in place of a potency, no number is given. Active and inactive are the calls of the source. Unless noted, calls follow the shape of the dose curve; as a rule, active = well fitted inhibition curve with a large enough effect; inconclusive = small, poorly fitted or top-dose-only effect; inactive = flat fitted curve, though single readings scatter.

What was measured:
[1] = molecular target: Luciferin 4-monooxygenase (Photinus pyralis) (UniProt P08659); experiment: Biochemical firefly luciferase enzyme assay for NPC (AID 624030);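 also: purified P. pyralis luciferase at 10 nM with luciferin and ATP substrate; nearly all actives have a fitted effect of over 70% in size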
In short: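 Counter-screen for direct inhibition of the luciferase enzyme by approved-drug library compounds, run at 10 nM enzyme in 50 mM Tris acetate (final). Luminescence was read within 5 min of enzyme-buffer addition and normalized to PTC124 versus DMSO (0%).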

[2] = P-glycoprotein substrates identified in KB-8-5-11 adenocarcinoma cell line, qHTS therapeutic library screen (AID 1346987); also: nearly all actives have a fitted effect of over 65% in size
In short: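 P-gp-mediated resistance screen: KB-8-5-11 cells treated 72 h with compounds in dose-response. CellTiter-Glo viability.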

[3] = system: astro; experiment: Drug repurposing screens with cells derived from glioblastoma tumor samples (AID 1345199); settings: viability, ATP luminescence, 48 h; series mostly up to 45.9 µM; also: nearly all actives have a fitted effect of over 40% in size
In short: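 Four patient lines of CD133+ GBM neurospheres were screened at several concentrations; hits were retested in those lines plus three slower-growing GBM lines, using 48-hour treatment and ATP-based viability.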

[4] = qHTS for Inhibitors of the Functional Ribonucleoprotein Complex (vRNP) of Lassa (LASV) Arenavirus: LASV Primary Screen - GLuc reporter signal (AID 1347082; calls by dose curve; tested in HEK293 reporter line; also: potency is read from the fitted curve at half-maximal effect; nearly all actives have a fitted effect of over 60% in size)

Luciferin 4-monooxygenase (Photinus pyralis), sequence (P08659 whole entry, looked up): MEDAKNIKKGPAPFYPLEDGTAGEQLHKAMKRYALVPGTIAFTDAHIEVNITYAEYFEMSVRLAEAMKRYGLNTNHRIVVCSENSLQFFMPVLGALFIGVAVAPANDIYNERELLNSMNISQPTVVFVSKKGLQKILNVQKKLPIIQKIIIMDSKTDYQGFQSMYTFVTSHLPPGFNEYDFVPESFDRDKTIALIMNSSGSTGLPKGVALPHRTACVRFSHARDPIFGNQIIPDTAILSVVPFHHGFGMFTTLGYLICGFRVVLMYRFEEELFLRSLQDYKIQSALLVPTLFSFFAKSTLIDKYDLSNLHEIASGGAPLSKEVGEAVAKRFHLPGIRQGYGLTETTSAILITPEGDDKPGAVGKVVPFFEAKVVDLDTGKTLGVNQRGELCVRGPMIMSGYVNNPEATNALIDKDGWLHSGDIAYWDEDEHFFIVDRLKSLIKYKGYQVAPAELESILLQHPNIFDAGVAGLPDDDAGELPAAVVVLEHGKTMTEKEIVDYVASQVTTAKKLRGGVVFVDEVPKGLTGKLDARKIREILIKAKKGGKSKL

| Structure (SMILES) | Potency [1] | Potency [2] | Potency [3] | Potency [4] |
| --- | --- | --- | --- | --- |
| O=C1CN=C(c2ccccc2)c2cc(Cl)ccc2N1 | inactive | inactive | inactive | – |
| CCCNC(=O)[C@H]1O[C@H]1C(=O)N[C@H](C(=O)N1CCC[C@@H]1C(=O)OC)C(C)CC (stereo partly specified) | – | – | – | 27.3 µM (active) |
| COc1cc(C[C@H](C)N)c(OC)cc1C | – | inactive | inactive | – |
